# Measurements published in PubChem BioAssay (NCATS).
# Records with an inconclusive call do not appear. Where a call stands in place of a potency, no number is given. Activity calls are given as the source filed them. Unless noted, calls follow the shape of the dose curve; as a rule, active = well fitted cell-killing curve with a large enough effect; inconclusive = small, poorly fitted or top-dose-only effect; inactive = flat fitted curve, though single readings scatter.
# How the values were obtained:
# [1] = NCATS anti-infectives library activity on HEK293 viability as a counter-qHTS vs the C. elegans viability qHTS (AID 1745854);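 also: HEK293 cells exposed to compounds for 24 hr before the viability read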
# Method in brief: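 HEK293 cells (1,500/well) exposed 24 hr at 37C to 1:5 titrations, up to 41.7 uM final; counter-screen to a C. elegans viability qHTS. Viability by CellTiter-Glo luminescence after 10 min at room temperature; digitonin as control.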
# [2] = NCATS anti-infectives library activity on the primary C. elegans qHTS viability assay (AID 1745855; calls by dose curve; also: potency is read from the fitted curve at half-maximal effect); conditions: C. elegans worm area imaging, day 7
# Method in brief: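 Viability read-out is GFP fluorescence of PE254-GFP-FLuc C. elegans, measured by laser cytometry (488 nm) at day 0, 3 and 7. Ten L1 worms per well were incubated 7 days at 21 °C with compounds and bacterial capsules in S medium.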
smiles,measurement,setting,value
COc1c(O)cc2oc3cc(O)c(CC=C(C)C)c(O)c3c(=O)c2c1CC=C(C)C,outcome,[1],inactive
same,Potency,[2],6.48 µM (active)
